Assay outcomes: PubChem BioAssay, several laboratories
Shn3 inh set2 – reduction of Shn3 3'UTR firefly luciferase signal, primary screen, Schnurri-3 inhibitor project, cell-based, Clone20 osteoblasts, set 2 | Clone20 osteoblast Shn3 3'UTR firefly luciferase, 24 h | inhibition, % at 12.5 µM | actives 0.52% (n = 360,000) | AID 588674, 2011;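 active means mean inhibition of at least 75% with every replicate also reaching 75%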;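 further: 0% = median of neutral control wells and 100% = pilot-screen positive control compound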
LMP1 NFkB inh – EBV LMP1-driven NF-kappaB luciferase reporter inhibitors, primary screen, cell-based, luminescence, single point; LMP1-induced NF-kappaB luciferase reporter cells; actives 0.69% (n = 350,000); inhibition, % at 12.5 µM; in the data active means inhibition above about 41%;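 further: 0% = neutral control wells and 100% = reference inhibitor control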
HIF-2a block – HIF-2a reporter inhibitors, primary screen, luminescence, 786-0 RCC cells | actives 0.72% (n = 360,000) | 786-0 RCC cells HIF-2a reporter, luciferase luminescence, overnight | AID 624352, 2012 | inhibition, % at 18.8 µM;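 active means inhibition of the luminescence signal of 40% or more relative to plate controls, in a single-dose primary screen at 18.75 µM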
CF NFkB inh – inhibitors of PAF-induced NF-kB signaling, primary screen, cell-based, GFP fluorescence, uHTS; AID 588850, 2011; actives 0.86% (n = 360,000); KKLEB NF-kB-GFP reporter, GFP fluorescence overnight; inhibition, % at 5 µM;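 active means at least 50% inhibition at 5 µM, scaled per plate between neutral and stimulator controls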;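 further: PAF is a Pseudomonas aeruginosa culture filtrate used as stimulus; plate controls were PAF-stimulated DMSO wells for no effect and unstimulated DMSO wells for full effect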
KKLEB cytotox – cytotoxicity in KKLEB CF airway cells, primary screen, cytotoxicity control for CF NF-kB inhibitor project, cell-based, uHTS, fluorescence assay plates; KKLEB CF airway cells viability, ATPlite luminescence, overnight; stronger effect = lower value; cells stimulated with P. aeruginosa culture filtrate; activity change (cytotoxicity), % at 5 µM; actives 0.36% (n = 360,000);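 active means corrected activity change at or below -50% at 5 µM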
Peg3 promoter – Peg3 promoter-driven luciferase inhibitors, primary screen, cell-based, HeLa, luciferase luminescence. HeLa PEG-Prom luciferase reporter, overnight. inhibition, % at 20 µM. actives 1.7% (n = 360,000). AID 588405, 2011;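 active means inhibition of at least 50% at 20 µM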
CF NFkB conf – inhibitors of PAF-induced NF-kB signaling, retest, confirmation, cell-based, GFP fluorescence, single concentration; actives 64% (n = 1,300); KKLEB CF airway cells, overnight; inhibition, % at 5 µM; shares compounds with CF NFkB inh; in the data active means inhibition above about 40%;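 further: stimulus PAF is a Pseudomonas aeruginosa filtrate and not platelet activating factor; plate controls were DMSO wells with stimulus for no effect and unstimulated DMSO wells for full effect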
Mdm2 MdmX conf – retested Mdm2-MdmX interaction blockers, confirmation, cell-based, luminescence, single concentration, set 2; shares compounds with HIF-2a block; SaOS-2 split-luciferase Mdm2/MdmX complementation; inhibition, % at 8 µM; actives 99% (n = 740);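 active means mean inhibition of the luminescence signal across two replicates at or above 26 percent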
HIF-2a conf – HIF-2a reporter inhibitor retest, confirmation, luminescence, 786-0 RCC cells | actives 56% (n = 1,800) | HIF-2a luciferase reporter luminescence, overnight | AID 651580, 2012 | inhibition, % at 18.8 µM | shares compounds with HIF-2a block;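 active means mean inhibition across four replicates of at least 40 percent at the single tested concentration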
HIF-1a cs – HIF-1a luciferase reporter signal reduction – MiaPaCa-2 cells, single concentration, counter-screen for HIF-2a inhibitor project, confirmation; shares compounds with HIF-2a block; MiaPaCa-2 HIF-1a luciferase reporter, desferoxamine, overnight; inhibition, % at 18.8 µM; actives 72% (n = 1,800);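 active means mean inhibition of the reporter signal across four replicates at the single tested dose of 50% or more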
* marks the source's active call; other numbers are inactive results; · = not tested or not shown. Most compounds without a hit are left out; they make up all but 2.9% or so of the library.

SMILES	Shn3 inh set2	LMP1 NFkB inh	HIF-2a block	CF NFkB inh	KKLEB cytotox	Peg3 promoter	CF NFkB conf	Mdm2 MdmX conf	others
COc1ccc2cc3c(N)nn(C(=O)c4ccccc4[N+](=O)[O-])c3nc2c1	13	63*	32	71*	-28	4	93*	93*
CC1CCN(S(=O)(=O)c2ccc(NC(=O)Cn3nnc(-c4ccccc4)n3)cc2)CC1	26	-2	18	-18	-15	26	·	·
COc1ccc2c(c1)C(c1ccc(C)o1)=NNC(c1cccnc1)=N2	5	-6	6	7	5	24	·	·
C=CCn1c(Oc2cc(C)ccc2C)nc2c1c(=O)n(C)c(=O)n2C	-9	5	19	27	-14	-2	·	·
OCC[C@@H]1C[C@H](O)[C@@H](O)[C@@]2(OCCCc3cc(Cl)ccc32)O1	-21	·	5	-14	-6	-5	·	·
O=C1CCCC[C@@H](O)[C@H](O)C[C@H](c2ccccc2)O1	·	·	6	·	·	·	·	·
COc1cccc(-n2nc(C#N)c(Cl)cc2=O)c1	96*	12	96*	106*	-34	108*	15	104*
c1nc(NCc2ccc3c(c2)OCO3)c2cc(-c3ccoc3)ccc2n1	-3	49*	-38	82*	-30	2	92*	88*
Cc1nn(CC(=O)NC(C)C(C)C)c(C)c1S(=O)(=O)N1CCCCC1 (stereo unspecified)	4	4	8	-3	0	5	·	·
C=CCN(C(=O)Nc1ccc(OC)cc1)c1nnc(-c2ccncc2)s1	25	11	13	6	-6	23	·	·
COc1cc(CNC2CCCC2)cc(Cl)c1OCc1ccccc1Cl	34	-19	82*	11	-23	94*	·	·	HIF-2a conf=7;HIF-1a cs=107*
O=C1NC[C@H](Cc2ccccc2)N(C[C@H]2CCCN2C[C@H](Cc2ccccc2)N2C[C@H](Cc3ccccc3)N(CC3CCCCCC3)C(=O)C2=O)C1=O	6	6	80*	56*	-24	54*	20	·	HIF-2a conf=2;HIF-1a cs=105*
Cn1c(=O)c2ncn(CC(=O)NCCOc3ccccc3)c2n(C)c1=O	-9	-2	-13	5	2	-15	·	·
CCN(CC)CCNC(=O)C(Cl)=C1C(Cl)=C(Cl)C(Cl)=C1Cl	32	-68	67*	-18	4	97*	·	·	HIF-2a conf=31;HIF-1a cs=61*
O=C(Cn1cnc2ccccc21)Nc1ccc2c(c1)OCCCO2	72	17	-85	10	-7	-57	·	·
O=C(Nc1c(Cl)ccc2nsnc12)c1ccc([N+](=O)[O-])o1	76	-31	60*	87*	-20	90*	-6	·	HIF-2a conf=28;HIF-1a cs=100*
Cc1c(-c2ccccc2)oc2c(C(=O)N3CCN(c4ccc([N+](=O)[O-])cc4)CC3)cccc2c1=O	26	32	27	82*	-20	2	82*	87*
COC(=O)c1cccc(NC(=O)Nc2ccc(Cl)c(Cl)c2)c1	13	18	-376	12	-17	-145	·	·
COc1cc(/C=C/C(=O)c2ccc([N+](=O)[O-])o2)ccc1O	97*	-21	97*	83*	-21	101*	2	·	HIF-2a conf=79*;HIF-1a cs=105*
Cc1ccc(N(CCC#N)C(=O)CCl)cc1C	-8	2	33	24	-26	46	·	103*
O=C1CN(C(=O)Cn2ncc(Cl)c(Cl)c2=O)c2ccccc2N1	19	-46	96*	94*	-47	103*	56*	·	HIF-2a conf=29;HIF-1a cs=106*
COc1ccc(C#Cc2c(-c3ccc(OC)cc3)oc3ccc(-c4ccc(OC)cc4)cc23)cc1	1	-15	-1	21	-24	-5	·	·
Cc1cc(C)c2nc(C(F)(F)F)c(C#N)c(N)c2c1	11	40	12	70*	-16	73*	92*	83*
COc1cccc(-c2oc3c(c2-c2ccc(Br)nc2)C(O)CCC3)c1 (stereo unspecified)	·	·	-27	·	·	·	·	·
NC[C@H](Cc1ccccc1)NCCCCC1CCCCC1	1	-1	9	2	3	-11	·	·
SMILES	Shn3 inh set2	LMP1 NFkB inh	HIF-2a block	CF NFkB inh	KKLEB cytotox	Peg3 promoter	CF NFkB conf	Mdm2 MdmX conf	others
COC(=O)COc1ccc(S(=O)(=O)N2CCN(c3ccc(F)cc3)CC2)cc1	-12	1	46*	8	0	-1	·	·	HIF-2a conf=22;HIF-1a cs=5
Cc1cccc(C(=O)NNC(=O)c2c(O)c3ccccc3n(C)c2=O)c1	23	8	-10	-6	8	5	·	·
CC1Cc2ccccc2N1S(=O)(=O)c1cccc(C(=O)N2CCCCC2)c1 (stereo unspecified)	10	2	8	-4	-10	5	·	·
O=C(CCl)N(Cc1cc(=O)[nH]c2ccccc12)c1ccccc1	3	20	47*	69*	-34	85*	74*	101*	HIF-2a conf=70*;HIF-1a cs=104*
CC(C)[C@H](NC(=O)OC(C)(C)C)c1nnc(S(=O)(=O)Cc2c(F)cccc2Cl)o1	95*	30	40*	83*	-2	104*	43*	·	HIF-2a conf=34;HIF-1a cs=8
Cc1ccc(NC(=O)Cn2ncc(Cl)c(Cl)c2=O)cc1S(=O)(=O)N1CCCCC1	47	-12	94*	86*	-10	107*	-57	103*	HIF-2a conf=57*;HIF-1a cs=103*
